According to the supplement of paper PMC4466140:

Target: CaNbp2
Assay: SPOT peptide array binding signal intensity (averaged, normalized) (arbitrary units (background-subtracted, floor 0; scale differs between SH3 domains)); higher = stronger binding of the SH3 domain to the peptide
Procedure: (§1)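 GST-tagged SH3 domains from S. cerevisiae (Sc), A. gossypii (Ag), C. albicans (Ca) and S. pombe (Sp) were incubated at 10 ug/ml overnight at 4 C on cellulose SPOT membranes carrying 292 synthetic 15-mer peptides mined from the S. cerevisiae proteome (cysteines replaced by serines). Binding was detected with anti-GST antibody, HRP secondary and chemiluminescence, quantified with Genespotter, and reported as normalized spot intensities averaged over biological replicates.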

Binder	SPOT peptide array binding signal intensity
RLPAPPPPPRRGPAP	63.5
LSKRLPLRFPEHTSS	63.5

Target: CaRvs167
Assay: as above
Procedure: as §1

Binder	SPOT peptide array binding signal intensity
RLPAPPPPPRRGPAP	223
LSKRLPLRFPEHTSS	15.2

Target: CaRvs167-3
Assay: as above
Procedure: as §1

Binder	SPOT peptide array binding signal intensity
RLPAPPPPPRRGPAP	9.25
LSKRLPLRFPEHTSS	15.8

Target: CaSho1
Assay: as above
Procedure: as §1

Binder	SPOT peptide array binding signal intensity
RLPAPPPPPRRGPAP	11
LSKRLPLRFPEHTSS	212

Target: CaSla1-D1-D2
Assay: as above
Procedure: as §1

Binder	SPOT peptide array binding signal intensity
RLPAPPPPPRRGPAP	2140
LSKRLPLRFPEHTSS	≤ 0

Target: CaSla1-D3
Assay: as above
Procedure: as §1

Binder	SPOT peptide array binding signal intensity
RLPAPPPPPRRGPAP	20.2
LSKRLPLRFPEHTSS	1

Target: ScAbp1
Assay: as above
Procedure: as §1

Binder	SPOT peptide array binding signal intensity
RLPAPPPPPRRGPAP	53
LSKRLPLRFPEHTSS	63.5

Target: ScBbc1
Assay: as above
Procedure: as §1

Binder	SPOT peptide array binding signal intensity
RLPAPPPPPRRGPAP	198
LSKRLPLRFPEHTSS	≤ 0

Target: ScBem1-D1
Assay: as above
Procedure: as §1

Binder	SPOT peptide array binding signal intensity
RLPAPPPPPRRGPAP	3.5
LSKRLPLRFPEHTSS	23.5

Target: ScBzz1-D1
Assay: as above
Procedure: as §1

Binder	SPOT peptide array binding signal intensity
RLPAPPPPPRRGPAP	222
LSKRLPLRFPEHTSS	10.5

Target: ScBzz1-D2
Assay: as above
Procedure: as §1

Binder	SPOT peptide array binding signal intensity
RLPAPPPPPRRGPAP	47.5
LSKRLPLRFPEHTSS	17

Target: ScCyk3
Assay: as above
Procedure: as §1

Binder	SPOT peptide array binding signal intensity
RLPAPPPPPRRGPAP	5
LSKRLPLRFPEHTSS	61

Target: ScFus1
Assay: as above
Procedure: as §1

Binder	SPOT peptide array binding signal intensity
RLPAPPPPPRRGPAP	≤ 0
LSKRLPLRFPEHTSS	81

Target: ScHof1
Assay: as above
Procedure: as §1

Binder	SPOT peptide array binding signal intensity
RLPAPPPPPRRGPAP	175
LSKRLPLRFPEHTSS	4.25

Target: ScHse1
Assay: as above
Procedure: as §1

Binder	SPOT peptide array binding signal intensity
RLPAPPPPPRRGPAP	173
LSKRLPLRFPEHTSS	532

Target: ScLsb1
Assay: as above
Procedure: as §1

Binder	SPOT peptide array binding signal intensity
RLPAPPPPPRRGPAP	27.2
LSKRLPLRFPEHTSS	4

Target: ScLsb2
Assay: as above
Procedure: as §1

Binder	SPOT peptide array binding signal intensity
RLPAPPPPPRRGPAP	5.5
LSKRLPLRFPEHTSS	≤ 0

Target: ScLsb3
Assay: as above
Procedure: as §1

Binder	SPOT peptide array binding signal intensity
RLPAPPPPPRRGPAP	832
LSKRLPLRFPEHTSS	492

Target: ScLsb4
Assay: as above
Procedure: as §1

Binder	SPOT peptide array binding signal intensity
RLPAPPPPPRRGPAP	413
LSKRLPLRFPEHTSS	10.5

Target: ScMyo3
Assay: as above
Procedure: as §1

Binder	SPOT peptide array binding signal intensity
RLPAPPPPPRRGPAP	881
LSKRLPLRFPEHTSS	≤ 0

Target: ScMyo5
Assay: as above
Procedure: as §1

Binder	SPOT peptide array binding signal intensity
RLPAPPPPPRRGPAP	795
LSKRLPLRFPEHTSS	≤ 0

Target: ScNbp2
Assay: as above
Procedure: as §1

Binder	SPOT peptide array binding signal intensity
RLPAPPPPPRRGPAP	30.5
LSKRLPLRFPEHTSS	50

Target: ScPex13
Assay: as above
Procedure: as §1

Binder	SPOT peptide array binding signal intensity
RLPAPPPPPRRGPAP	502
LSKRLPLRFPEHTSS	≤ 0

Target: ScRvs167
Assay: as above
Procedure: as §1

Binder	SPOT peptide array binding signal intensity
RLPAPPPPPRRGPAP	795
LSKRLPLRFPEHTSS	231

Target: ScSho1
Assay: as above
Procedure: as §1

Binder	SPOT peptide array binding signal intensity
RLPAPPPPPRRGPAP	188
LSKRLPLRFPEHTSS	952

Target: ScSla1-D1-D2
Assay: as above
Procedure: as §1

Binder	SPOT peptide array binding signal intensity
RLPAPPPPPRRGPAP	3480
LSKRLPLRFPEHTSS	6

Target: ScSla1-D3
Assay: as above
Procedure: as §1

Binder	SPOT peptide array binding signal intensity
RLPAPPPPPRRGPAP	3.5
LSKRLPLRFPEHTSS	4.75

Target: SpAbp1-D1
Assay: as above
Procedure: as §1

Binder	SPOT peptide array binding signal intensity
RLPAPPPPPRRGPAP	69
LSKRLPLRFPEHTSS	228

Target: SpBbc1
Assay: as above
Procedure: as §1

Binder	SPOT peptide array binding signal intensity
RLPAPPPPPRRGPAP	20
LSKRLPLRFPEHTSS	1.5

Target: SpBzz1-D1
Assay: as above
Procedure: as §1

Binder	SPOT peptide array binding signal intensity
RLPAPPPPPRRGPAP	4030
LSKRLPLRFPEHTSS	132

Target: SpBzz1-D2
Assay: as above
Procedure: as §1

Binder	SPOT peptide array binding signal intensity
RLPAPPPPPRRGPAP	64.8
LSKRLPLRFPEHTSS	≤ 0

Target: SpCyk3
Assay: as above
Procedure: as §1

Binder	SPOT peptide array binding signal intensity
RLPAPPPPPRRGPAP	57
LSKRLPLRFPEHTSS	≤ 0

Target: SpHof1
Assay: as above
Procedure: as §1

Binder	SPOT peptide array binding signal intensity
RLPAPPPPPRRGPAP	115
LSKRLPLRFPEHTSS	86

Target: SpHof1-2
Assay: as above
Procedure: as §1

Binder	SPOT peptide array binding signal intensity
RLPAPPPPPRRGPAP	166
LSKRLPLRFPEHTSS	36.2

Target: SpHof1-3
Assay: as above
Procedure: as §1

Binder	SPOT peptide array binding signal intensity
RLPAPPPPPRRGPAP	1070
LSKRLPLRFPEHTSS	538

Target: SpHse1
Assay: as above
Procedure: as §1

Binder	SPOT peptide array binding signal intensity
RLPAPPPPPRRGPAP	2.25
LSKRLPLRFPEHTSS	403

Target: SpLsb1
Assay: as above
Procedure: as §1

Binder	SPOT peptide array binding signal intensity
RLPAPPPPPRRGPAP	12.2
LSKRLPLRFPEHTSS	4.75

Target: SpLsb4
Assay: as above
Procedure: as §1

Binder	SPOT peptide array binding signal intensity
RLPAPPPPPRRGPAP	1800
LSKRLPLRFPEHTSS	1200

Target: SpMyo1
Assay: as above
Procedure: as §1

Binder	SPOT peptide array binding signal intensity
RLPAPPPPPRRGPAP	510
LSKRLPLRFPEHTSS	3.75

Target: SpNbp2
Assay: as above
Procedure: as §1

Binder	SPOT peptide array binding signal intensity
RLPAPPPPPRRGPAP	12
LSKRLPLRFPEHTSS	32

Target: SpPex13
Assay: as above
Procedure: as §1

Binder	SPOT peptide array binding signal intensity
RLPAPPPPPRRGPAP	≤ 0
LSKRLPLRFPEHTSS	2

Target: SpRvs167
Assay: as above
Procedure: as §1

Binder	SPOT peptide array binding signal intensity
RLPAPPPPPRRGPAP	1170
LSKRLPLRFPEHTSS	143

Target: SpSla1-D1-D2
Assay: as above
Procedure: as §1

Binder	SPOT peptide array binding signal intensity
RLPAPPPPPRRGPAP	339
LSKRLPLRFPEHTSS	≤ 0

Target: SpSla1-D3
Assay: as above
Procedure: as §1

Binder	SPOT peptide array binding signal intensity
RLPAPPPPPRRGPAP	≤ 0
LSKRLPLRFPEHTSS	≤ 0

Target: AgAbp1
Assay: as above
Procedure: as §1

Binder	SPOT peptide array binding signal intensity
LSKRLPLRFPEHTSS	48

Target: AgBbc1
Assay: as above
Procedure: as §1

Binder	SPOT peptide array binding signal intensity
LSKRLPLRFPEHTSS	5.5

Target: AgBem1-D1
Assay: as above
Procedure: as §1

Binder	SPOT peptide array binding signal intensity
LSKRLPLRFPEHTSS	≤ 0

Target: AgBzz1-D1
Assay: as above
Procedure: as §1

Binder	SPOT peptide array binding signal intensity
LSKRLPLRFPEHTSS	9

Target: AgBzz1-D2
Assay: as above
Procedure: as §1

Binder	SPOT peptide array binding signal intensity
LSKRLPLRFPEHTSS	17

Target: AgCyk3
Assay: as above
Procedure: as §1

Binder	SPOT peptide array binding signal intensity
LSKRLPLRFPEHTSS	≤ 0

Target: AgFus1
Assay: as above
Procedure: as §1

Binder	SPOT peptide array binding signal intensity
LSKRLPLRFPEHTSS	102

Target: AgHof1
Assay: as above
Procedure: as §1

Binder	SPOT peptide array binding signal intensity
LSKRLPLRFPEHTSS	67.5

Target: AgHse1
Assay: as above
Procedure: as §1

Binder	SPOT peptide array binding signal intensity
LSKRLPLRFPEHTSS	234

Target: AgLsb1
Assay: as above
Procedure: as §1

Binder	SPOT peptide array binding signal intensity
LSKRLPLRFPEHTSS	5.5

Target: AgLsb4
Assay: as above
Procedure: as §1

Binder	SPOT peptide array binding signal intensity
LSKRLPLRFPEHTSS	53.5

Target: AgMyo5
Assay: as above
Procedure: as §1

Binder	SPOT peptide array binding signal intensity
LSKRLPLRFPEHTSS	≤ 0

Target: AgNbp2
Assay: as above
Procedure: as §1

Binder	SPOT peptide array binding signal intensity
LSKRLPLRFPEHTSS	10

Target: AgRvs167
Assay: as above
Procedure: as §1

Binder	SPOT peptide array binding signal intensity
LSKRLPLRFPEHTSS	1.33

Target: AgSho1
Assay: as above
Procedure: as §1

Binder	SPOT peptide array binding signal intensity
LSKRLPLRFPEHTSS	17

Target: AgSla1-D1-D2
Assay: as above
Procedure: as §1

Binder	SPOT peptide array binding signal intensity
LSKRLPLRFPEHTSS	2

Target: AgSla1-D3
Assay: as above
Procedure: as §1

Binder	SPOT peptide array binding signal intensity
LSKRLPLRFPEHTSS	≤ 0

Target: CaAbp1-D1
Assay: as above
Procedure: as §1

Binder	SPOT peptide array binding signal intensity
LSKRLPLRFPEHTSS	462

Target: CaAbp1-D2
Assay: as above
Procedure: as §1

Binder	SPOT peptide array binding signal intensity
LSKRLPLRFPEHTSS	220

Target: CaBbc1
Assay: as above
Procedure: as §1

Binder	SPOT peptide array binding signal intensity
LSKRLPLRFPEHTSS	27.2

Target: CaBem1-D1
Assay: as above
Procedure: as §1

Binder	SPOT peptide array binding signal intensity
LSKRLPLRFPEHTSS	10

Target: CaBzz1-D1
Assay: as above
Procedure: as §1

Binder	SPOT peptide array binding signal intensity
LSKRLPLRFPEHTSS	22

Target: CaBzz1-D2
Assay: as above
Procedure: as §1

Binder	SPOT peptide array binding signal intensity
LSKRLPLRFPEHTSS	60.8

Target: CaCyk3
Assay: as above
Procedure: as §1

Binder	SPOT peptide array binding signal intensity
LSKRLPLRFPEHTSS	4

Target: CaFus1
Assay: as above
Procedure: as §1

Binder	SPOT peptide array binding signal intensity
LSKRLPLRFPEHTSS	402

Target: CaHof1
Assay: as above
Procedure: as §1

Binder	SPOT peptide array binding signal intensity
LSKRLPLRFPEHTSS	0.75

Target: CaHse1
Assay: as above
Procedure: as §1

Binder	SPOT peptide array binding signal intensity
LSKRLPLRFPEHTSS	81

Target: CaLsb1
Assay: as above
Procedure: as §1

Binder	SPOT peptide array binding signal intensity
LSKRLPLRFPEHTSS	1

Target: CaLsb4
Assay: as above
Procedure: as §1

Binder	SPOT peptide array binding signal intensity
LSKRLPLRFPEHTSS	136

Target: CaMyo5
Assay: as above
Procedure: as §1

Binder	SPOT peptide array binding signal intensity
LSKRLPLRFPEHTSS	≤ 0
